# Experimental data published in PubChem BioAssay (NCI).
# This is part of a sample that, as a whole, favours compounds with a hit. Of some 83,000 tested, about 20% had one in any assay.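 Interpretation: 100, growth as untreated; towards 0, rising growth inhibition; 0, no net growth; 0 to -100, cell death. Compounds scoring below 10 were considered active.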 Values without a mark were called inactive. The source made the active and inactive calls.
# Test system: ACHN renal
# Assay: NCI-60 one-dose screen, 48 h (100 = growth as untreated, 0 = no growth, -100 = all killed)
# Conditions: 10 µM unless noted
# Protocol: Growth inhibition of the ACHN human tumor cell line is measured as a screen for anti-cancer activity. Cells are grown in 96 well plates and exposed to the test compound for 48 hours. Compounds are tested at a single concentration, which is 10^-5 M for most compounds. The reported endpoint is percent growth (GI% or GIPRCNT), where numbers from 0 - 100% represent growth inhibition, and numbers from -100% - 0 represent cell death. For example, a value of 40 represents 60% growth inhibition. A value of 0 means no net growth occurred over the course of the experiment. A value of -40 indicates 40% of cells at the beginning of the experiment died by the end of the experiment. A value of -100 means all cells are dead at the end of the experiment.
# NCI-60 Human Tumor Cell Lines Screen was performed using the standard one-dose NCI protocol, which is described in more detail at https://dtp.cancer.gov/discovery_development/nci-60/default.htm.
# Compounds with GIPRCNT values below 10 were considered active. Activity score was based on GIPRCNT using the following formula: […]
# Score is 0 for GIPRCNT values of 100 or above, 50 for GIPRCNT values of 0, and 100 for GIPRCNT values of -100.
row,SMILES,growth
1,Clc1ccc(-n2ncc3c(NCCCN4CCOCC4)ncnc32)cc1,96.4%
2,COc1ccc2nc3cc([N+](=O)[O-])ccc3c(NNc3ccccc3)c2c1,68.7%
3,CN=C(N)N/N=C(\C)c1ccc2c(c1)Cc1ccccc1-2,-92.1% (active)
4,COc1ccc2nc3cc(Cl)ccc3c(NCCCCCN3CCCCC3)c2c1,-67.7% (active)
5,CCCCCC/C=C1\CCC(CN2CCCC2)C1=O (stereo not given),114%
6,Nc1cccc2cccc([N+](=O)[O-])c12,116%
7,O=C1C=C(Cl)C(=O)c2ccccc21,38%
8,N#CC(=C1SCS1)[N+](=O)[O-],24.5%
9,CCOC(=O)C1(C)CCCC1N (stereo not given),106%
10,Oc1c(Cl)cc(Cl)cc1C(c1cc(Cl)cc(Cl)c1O)C(Cl)(Cl)Cl,-19.7% (active)
11,O=C(c1ccccc1)C(Br)C(Br)c1ccccc1 (stereo not given),18.8%
12,CC(=O)c1c(O)c(C)c(O)c2c1OC1=CC(=O)C(C(C)=O)C(=O)C12C (stereo not given),89%
13,CN(C)c1ccc(/C=C/c2ccnc3ccccc23)cc1,47.4%
14,COC(=O)c1nc(=S)[nH]c(C(=O)OC)c1C(=O)c1ccc(Cl)c(Cl)c1,114%
15,Cc1oc2c(C)c3oc(=O)cc(C)c3cc2c1CCl,78.3%
16,Cc1cc(=O)oc2cc(O)cc(O)c12,102%
17,O=C(O)c1cc2c(s1)C(=O)c1sccc1C2=O,80.1%
18,C/C(=N/NC(N)=S)c1ccc(C)cc1,96.6%
19,C[C@@]1(CO)[C@H](O)CC[C@@]2(C)[C@H]1CC[C@H]1C[C@@H]3C[C@@]12CC[C@@]3(O)COC(=O)CN,14.6%
20,COc1ccc(NC(=O)/C(=C/N2C(=O)/C(=C/c3ccc(OC)c(OC)c3)NC2=S)C(C)=O)cc1,79.6%

row,SMILES,growth
1,Cc1cccc2c(N)c3ccccc3nc12,-18.6% (active)
2,O=C1C=Cc2ccccc2/C1=C/c1nc(-c2ccccc2)oc1O,81.9%
3,N=C(N)Sc1cccc[n+]1[O-],48.6%
4,CC(=O)OC1CC2CCC1(C)C2(C)C (stereo not given),96.7%
5,CC(=O)C1Cc2ccccc2C1=O (stereo not given),97.6%
6,CCOC(=O)C1=C(C(=O)c2ccccc2)C(c2cccc([N+](=O)[O-])c2)C(C(=O)c2ccccc2)=C(C(=O)OCC)N1,88.4%
7,COc1ccc2c(c1)c(CC(=O)O)c(C)n2C(=O)c1ccc(Cl)cc1,95.3%
8,NNc1ccc(Cl)cc1Cl,54.7%
9,COc1ccc2c(c1OC)OCC(CN(C)C)C2=O (stereo not given),54.2%
10,Oc1ccc(Cl)cc1C(c1cc(Cl)ccc1O)C(Cl)(Cl)Cl,-7.96% (active)
11,O=C1CSC(=S)N1Cc1cccnc1,97.2%
12,CCCCCCCCc1cc(Cl)c(O)c(Cl)c1,103%
13,O=C1/C(=C/c2ccccc2)CCC/C1=C\c1ccccc1,95.6%
14,O=[N+]([O-])C=C(c1ccccc1)c1ccccc1,85.4%
15,CC1(C)OCC(COC(c2ccccc2)(c2ccccc2)c2ccccc2)O1 (stereo not given),97.6%
16,Oc1ccc(Cl)cc1Cc1cc(Cl)ccc1O,26.1%
17,CC(C)c1ccc(Nc2n[nH]c(=S)s2)cc1,106%
18,CC1(O)CCCCCC1,103%
19,CC(C)(C)c1ccc(O)c(-c2ccccc2)c1,102%
20,CC12CCC(O)CC1=CCC1C2CCC2(C)C3=NN=CC3CC12 (stereo not given),97.7%
